TROY NFkB inh – TROY signaling inhibition; Q293 LMP1-TROYcd NF-kB luciferase reporter, 4 h; inhibition, % at 10 µM; hit rate 0.98% among 360,000; AID 1347056;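 active = compounds whose plate-normalised and pattern-corrected inhibition of the luciferase reporter signal at the single screening dose is 50% or more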
EBV LMP1 NFkB – inhibitors of Epstein-Barr LMP1-induced NF-kappaB reporter; LMP1-induced NF-kappaB luciferase reporter cells, luminescence; inhibition, % at 12.5 µM; hit rate 0.69% among 350,000; AID 504558; in the data active = inhibition above about 41%; inconclusive = no clear call, values can overlap the other calls;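 also: 0% = neutral control wells and 100% = reference inhibitor control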
TWEAK-Fn14 inh – inhibitors of TWEAK-Fn14 interaction signaling; inhibition, % at 10 µM; hit rate 2% among 360,000; TWEAK-stimulated Fn14 reporter cells, luciferase luminescence, 8 h; in the data active = inhibition above about 50%
LGR2 inh – blocks bursicon-induced cAMP signaling via Drosophila LGR2 | HEK293 LGR2, CRE-luciferase, bursicon-stimulated, 4 h | inhibition, % at 9.99 µM | hit rate 0.35% among 380,000;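 active = drop in luminescence signal, shown as inhibition above about 50% in the replicate tests, limit read from the data, passing the limit was not always enough; inconclusive = probably only some replicates passing the limit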;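 also: agonist challenge used bursicon conditioned medium at about half maximal strength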
EWS-Fli inh – blocks EWS/Fli oncoprotein-driven transcription | A673 NR0B1-luciferase reporter, viability-normalised | inhibition, % at 12.6 µM | hit rate 0.67% among 350,000 | AID 651661;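 active = mean inhibition of at least 50% after viability correction, with every replicate also passing that limit; inconclusive = mean reaches 50% but only one of two replicates passes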;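 also: firefly luciferase signal divided by Alamar Blue viability fluorescence both relative to DMSO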
The depositor's hits bear a star; ? = inconclusive; / = not tested or not shown. Most compounds without a hit are left out; they make up all but 2.6% or so of the library.

SMILES	TROY NFkB inh	EBV LMP1 NFkB	TWEAK-Fn14 inh	LGR2 inh	EWS-Fli inh
COCCOC(=O)c1c(N)n(Cc2ccc(OC)cc2)c2nc3ccccc3nc12	61*	3	39	/	/
CCOC(=O)[C@@H]1[C@@H]2NC(=S)N(C)[C@@]1(C)Oc1ccccc12	/	/	/	/	-7
C/C=C/c1ccc(C2[C@@H]3CN(C(=O)CN(C)C)C[C@H]2N3)cc1 (stereo partly specified)	/	/	/	12	-2
CN1/C(=C\C=C2C(=O)NC(=O)NC2=O)C(C)(C)c2ccccc21	-3	1	-22	6	7
C[C@H]1CCC[C@@H](O)CCC/C=C/c2cc(O)cc(O)c2C(=O)O1	20	21	59*	38	/
N#Cc1cccc(-c2ccc([C@@H]3[C@@H](CO)N4CCCCN(C(=O)Cc5ccccc5)C[C@@H]34)cc2)c1	/	/	/	-4	7
COc1ccccc1OCC(=O)Nc1ccc(Cl)cc1C(=O)c1ccccc1	-6	-9	107*	4	/
CCOC(=O)[C@]12Cc3cc(C)ccc3[C@H]1N(CCC(=O)OC)C(=O)c1ccccc12	21	/	18	53*	21
COC(=O)C1=C(C(=O)OC)SC2(S1)C(C(=O)OC)=C(C(=O)OC)Sc1c2ssc1=O	5	-20	59*	-32	45
CCOC(=O)CC(NC(=O)C(Cc1ccc(N(CCCl)CCCl)cc1)NC(C)=O)C(=O)OCC (stereo unspecified)	-5	55*	26	-26	68*
COc1ccc(CCNCc2ccc(C)s2)cc1OC	-19	7	0	2	-3
Cc1cccc(N2C(=O)NC(=O)/C(=C\c3cccn3-c3ccc(Cl)cc3)C2=O)c1	30	-1	61*	60*	/
CC=Cc1ccc2n(c1=O)C[C@H]1[C@H](CO)[C@@H](C(=O)OC)[C@@H]2N1CC1CCOCC1 (mixture of isomers)	/	/	/	-9	-1
CN1C[C@H](O)[C@H]2C[C@@H]1c1ccccc1O2	/	/	/	-22	-8
CN1C(=O)C(C2c3ccccc3C(=O)N2Cc2ccccc2)C(=O)N(C)C1=O (stereo unspecified)	51*	-8	11	/	/
N#Cc1cccc(-c2ccc([C@H]3[C@H]4CN(C(=O)Cc5ccncc5)CCCCN4[C@H]3CO)cc2)c1	/	/	/	6	/
CC(C)CNC(=O)c1c(N)n(Cc2ccc3c(c2)OCO3)c2nc3ccccc3nc12	63*	-1	27	/	/
Nc1c(C(=O)OCC2CCCO2)c2nc3ccccc3nc2n1Cc1cccs1 (stereo unspecified)	68*	-12	49	/	/
COc1ccc(-c2ccc([C@@H]3[C@H](CO)N4CCCCN(C(=O)Cc5ccccc5)C[C@@H]34)cc2)cc1	/	/	/	4	/
O=C(Cc1ccccn1)N1CC2(C1)[C@H](c1ccccc1)[C@@H](CO)N2Cc1ccccn1	/	/	/	-20	1
Cc1ccccc1-c1ccc([C@H]2[C@@H](CO)N3CCCCN(C(=O)Cc4ccccn4)C[C@@H]23)cc1	/	/	/	13	3
O=C(O)Cn1cc(/C=C2\C(=O)NC(=O)N(c3ccc(Cl)cc3)C2=O)c2ccccc21	-1	-5	-3	0	11
COc1ccc(C#Cc2ccc([C@H]3[C@H]4CN(C(=O)Cc5ccccc5)CCCCN4[C@H]3CO)cc2)cc1	/	/	/	4	-2
Cc1ccccc1-c1ccc([C@H]2[C@H]3CN(C(=O)Cc4ccccn4)CCCCN3[C@H]2CO)cc1	/	/	/	-16	3
Cc1nc2c(=O)n(C)c(=O)nc-2n(C)n1	86*	91*	102*	/	/
SMILES	TROY NFkB inh	EBV LMP1 NFkB	TWEAK-Fn14 inh	LGR2 inh	EWS-Fli inh
COC(=O)C1CN(C#N)N(c2ccc(Cl)cc2)C12c1ccccc1-c1ccccc12 (stereo unspecified)	90*	37	92*	100*	/
COCCCn1c(-c2ccc(OC)cc2)cc(C(=O)NC2CCCCCCC2)c1C	9	3	64*	22	23
CC(C)=CCc1c(O)cc2c(c1O)C(=O)CC(c1ccc(O)cc1)O2 (stereo unspecified)	52*	-1	35	-2	6
O=C(COc1ccc(Cl)cc1Cl)N1CCN(C/C=C/c2ccccc2)CC1	37	9	24	1	/
CCCOC(=O)c1ccc(-[n+]2c(-c3ccccc3)cc(-c3ccccc3)cc2-c2ccccc2)cc1	24	32	62*	-5	74*
O=C(c1ccc(Cl)cc1)C12CN3CN(CN(C3)C1)C2	/	-1	63*	/	/
CCOC(=O)C(O)(c1ccc(N(C)C(=O)COc2ccccc2)cc1)C(F)(F)F (stereo unspecified)	0	9	-3	/	/
COC(=O)[C@H]1[C@H](CO)[C@H]2Cn3c(ccc(-c4cccc(OC)c4)c3=O)[C@@H]1N2C(=O)c1cnccn1	/	/	/	-2	-2
CN1CC[C@@H]2CN[C@H](c3ccccc3)C[C@@H]21	/	/	/	2	-6
N#Cc1c(Br)n(C2OC(CO)C(O)C2O)c2ncnc(N)c12 (stereo unspecified)	11	-84	49	31	30
COC(=O)C1=C(c2ccc(F)cc2OCc2ccccc2)C[C@@H]2CC[C@H]1N2C(=O)N1CCC(O)(c2ccc(Cl)cc2)CC1	-2	-3	56*	8	7
Cc1nc2cc(OC(=O)N(C)Cc3cccc(-c4ccncc4)c3)ccc2s1	66*	/	93*	/	/
COC(=O)[C@H]1[C@H](CO)[C@H]2Cn3c(ccc(-c4ccncc4)c3=O)[C@@H]1N2CCc1ccccc1	/	/	/	-2	-70
O=C(O)[C@H]1[C@H](CO)[C@H]2Cn3c(ccc(-c4ccccc4)c3=O)[C@@H]1N2CC1CCCCC1	/	/	/	-6	2
C#CCOc1cc(C2C3=C(COC3=O)Nc3cc4c(cc32)OCO4)ccc1OC (stereo unspecified)	13	2	0	-31	63*
COc1cc(C2c3cc4c(cc3CC3COC(=O)C32)OCO4)cc(OC)c1OC (stereo unspecified)	3	13	-2	-2	57*
O=c1[nH]c2ccccc2n1C1CCN(C(c2cc3ccccc3o2)c2nnnn2-c2ccc3c(c2)OCCO3)CC1 (stereo unspecified)	67*	/	78*	96*	26
CCCCCn1c(NC(=O)c2ccco2)c(C(=O)OCC)c2nc3ccccc3nc21	62*	8	81*	/	/
COc1cccc(-n2c(C)nc3ccccc3c2=O)c1	-19	-2	67*	/	/
CC(C)(C)n1cccc1/C=C1\C(=O)NC(=O)N(c2ccccc2)C1=O	-17	-8	-5	-13	/
NC(Cc1ccc(Cl)cc1)c1csc(Nc2ncccn2)n1 (stereo unspecified)	14	/	58*	?	-2
